# Laboratory results as given in PubChem BioAssay AID602144 (Vanderbilt Specialized Chemistry Center, 2011).
# A number with no mark means an inactive call. Active and inactive are the calls of the source. Cut-off read from the data, not from the text of the source: active = remaining activity below about 50%; inactive = the rest.
# Molecular target: Phospholipase D1 (Homo sapiens) (UniProt Q13393)
# Assay: PLD1 inhibitors in cells, Calu-1 cells, single concentration (AID 602144);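 note: tested at 200 nM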
# Settings: cellular PLD1 activity, stronger effect = lower value
# Phospholipase D1 (Homo sapiens), sequence (Q13393 whole entry, looked up): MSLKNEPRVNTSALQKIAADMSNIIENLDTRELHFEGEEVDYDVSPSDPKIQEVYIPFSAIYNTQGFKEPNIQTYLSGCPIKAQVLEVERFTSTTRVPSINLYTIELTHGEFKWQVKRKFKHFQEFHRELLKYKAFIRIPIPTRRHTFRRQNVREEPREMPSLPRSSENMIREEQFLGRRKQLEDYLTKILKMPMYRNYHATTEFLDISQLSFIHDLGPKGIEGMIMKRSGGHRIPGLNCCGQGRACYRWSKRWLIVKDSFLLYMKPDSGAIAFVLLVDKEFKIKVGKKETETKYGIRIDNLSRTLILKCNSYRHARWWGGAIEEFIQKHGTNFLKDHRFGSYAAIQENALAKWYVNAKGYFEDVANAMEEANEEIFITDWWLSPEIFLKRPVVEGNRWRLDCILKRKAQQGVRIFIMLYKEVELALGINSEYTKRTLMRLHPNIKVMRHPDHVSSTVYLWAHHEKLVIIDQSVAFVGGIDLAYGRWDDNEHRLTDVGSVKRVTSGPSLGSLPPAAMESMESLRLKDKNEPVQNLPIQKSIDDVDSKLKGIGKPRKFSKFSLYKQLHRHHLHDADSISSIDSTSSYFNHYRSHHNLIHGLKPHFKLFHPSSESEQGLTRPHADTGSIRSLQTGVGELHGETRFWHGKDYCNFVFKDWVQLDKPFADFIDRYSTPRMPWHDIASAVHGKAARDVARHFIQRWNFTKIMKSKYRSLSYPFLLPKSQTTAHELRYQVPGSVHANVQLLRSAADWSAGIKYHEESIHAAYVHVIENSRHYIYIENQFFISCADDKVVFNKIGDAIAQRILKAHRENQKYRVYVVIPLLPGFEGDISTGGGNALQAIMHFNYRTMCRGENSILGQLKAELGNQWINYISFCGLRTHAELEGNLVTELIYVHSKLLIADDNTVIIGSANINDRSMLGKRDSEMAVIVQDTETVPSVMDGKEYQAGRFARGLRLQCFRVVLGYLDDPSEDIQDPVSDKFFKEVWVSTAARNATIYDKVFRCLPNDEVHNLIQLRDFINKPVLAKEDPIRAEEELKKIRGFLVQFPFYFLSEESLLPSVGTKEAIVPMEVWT
# Phospholipase D1 (Homo sapiens), sequence (Q13393 whole entry, looked up): as above
row,Structure (SMILES),remaining activity
1,O=C(NCCN1CCC2(CC1)C(=O)NCN2c1ccc(Cl)cc1)c1cnc2ccccc2c1,94.2%
2,CC1(C)C(C(=O)NCCN2CCC3(CC2)C(=O)NCN3c2ccccc2)C1(C)C,104%
3,CC(C)[C@@H](CN1CCC2(CC1)C(=O)NCN2c1ccccc1)NC(=O)c1ccc(Cl)cc1,18% (active)
4,O=C(NCCN1CCC2(CC1)C(=O)NCN2c1ccccc1)c1cccc(F)n1,138%
5,O=C(NCCN1CCC2(CC1)C(=O)NCN2c1ccccc1)c1cc2ccccc2s1,50.8%
6,O=C(C1C[C@H]1c1ccccc1)N1CC(N2CCC(n3c(=O)[nH]c4ccccc43)CC2)C1 (some centres undefined),125%
7,O=C(CCN1CCC2(CC1)C(=O)NCN2c1ccccc1)Nc1ccc(F)c(F)c1,125%
8,O=C(NCCN1CCC2(CC1)C(=O)NCN2c1ccccc1)c1ccncn1,124%
9,C[C@@H](CN1CCC2(CC1)C(=O)N(Cc1ccccc1)c1ccccc12)NC(=O)c1ccc2ccccc2c1,90.4%
10,O=C(NCCN1CCC2(CC1)C(=O)NCN2c1cccc(Cl)c1)c1cc2cc(F)ccc2[nH]1,58%
11,Cc1ccccc1C(=O)NCCN1CCC2(CC1)C(=O)NCN2c1cccc(F)c1,97.2%
12,O=C(NCCCCCCN1CCC2(CC1)C(=O)NCN2c1ccccc1)c1cnc2ccccc2c1,122%
13,C[C@@H](CN1CCC2(CC1)C(=O)NCN2c1ccccc1)NC(=O)c1ccc(F)c(F)c1,34.3% (active)
14,CC(C)[C@@H](CN1CCC2(CC1)C(=O)NCN2c1ccccc1)NC(=O)c1cnc2ccccc2c1,18.3% (active)
